PubChem BioAssay AID1578 (Sanford-Burnham Center for Chemical Genomics, 2009)
The campaign covered roughly 290,000 compounds. About 3,000 (1%) were called active. The entries come from a sample that favours actives as a whole. A number with no mark means an inactive call. No stated cut-off is given here; in the data, active means inhibition mostly above about 36% (no sharp cut-off); inactive means mostly below about 34%.

Experiment: NOD1 signaling inhibitors, primary screen, cell-based, luminescence, uHTS (AID 1578);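 further: HEK-293T reporter cells stimulated with the NOD1 agonist gamma-tri-DAP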
Conditions: NOD1-driven NF-kB luciferase reporter cells, at 4 µM, active compounds read high
`Cc1ccc(CN(Cc2cc3cc(C)ccc3[nH]c2=O)C(=O)N2CCOCC2)cc1` gave an inhibition of -1.5%.
Compound `Cc1nc(N2CCN(c3ccccn3)CC2)c2c(C)c(C(=O)Nc3c(F)cc(F)cc3Br)sc2n1` has an inhibition of -28.6%.
`CCOC(=O)C1CCCN(C(=O)CCn2nnnc2CN2CCOCC2)C1` (stereo not given) gave an inhibition of -14.8%.
With `COC(=O)c1cccc(NC(=O)NC(=O)c2ccccc2Cl)c1` the inhibition was 30% (active).
With `O=C(C1=NNCC1c1ccc(Cl)cc1)C1CO1` (stereo not given) the inhibition was 88.4% (active).
With `CC1(C)CC2CC(C)(CN2c2ncnc3ccc(Br)cc23)C1` (stereo not given) the inhibition was 39.1%.
In the case of `Cc1cc(C)cc(NC(=O)C2C3C=CC(O3)C2C(=O)O)c1` (stereo not given), the inhibition was -15.9%.
Compound `COc1ccc(CCC(=O)O)cc1OC` has an inhibition of -2.3%.
With `O=C(COC(=O)CNS(=O)(=O)c1ccccc1)Nc1ccc(Cl)cn1` the inhibition was -21%.
Work on `O=C(N/N=C/c1cc([N+](=O)[O-])c(N2CCOCC2)cc1N1CCOCC1)c1cccnc1` yielded an inhibition of -24.1%.
For `COc1cccc(NC(=S)N2c3ccccc3CC2C)c1` (stereo not given), the inhibition was -26.6%.
For `CCN1CCN(C(=S)c2ccc(O)cc2)CC1`, the inhibition was -31%.
Compound `Cc1cccc(-n2cc(-c3ccccc3)c3c(NN4CCOCC4)ncnc32)c1` has an inhibition of -8.1%.
With `COc1ccc(C(=O)Nc2sc3c(c2C(=O)O)CC(C)(C)OC3)cc1` the inhibition was -23.2%.
With `COc1cccc(N2CCN(c3nc(C)c(C)c(=O)[nH]3)CC2)c1` the inhibition was -29.1%.
In the case of `CCCc1ccc(-c2ccc(/C=C/C(=O)O)cc2)nc1`, the inhibition was 76.4% (active).
Work on `CCOC(=O)CNC(=O)Cc1ccc(Cl)cc1` yielded an inhibition of -9.2%.
Compound `Cc1cccc(OCC(=O)Nc2nc3ccc([N+](=O)[O-])cc3s2)c1` has an inhibition of 55.9%.
With `Cc1ccc(S(=O)(=O)N2CCOC23CCN(C(=O)c2ccc(Cl)cc2Cl)CC3)cc1` the inhibition was -26.1%.
In the case of `CC(=O)Nc1ccc(S(=O)(=O)N(C)c2ccccc2)cc1`, the inhibition was -12.7%.
`Cc1noc(-c2ccccc2)c1NC(=O)Nc1ccccc1` showed an inhibition of 2%.
For `CCCCCCNc1c([N+](=O)[O-])c(=O)sc2ccccc12`, the inhibition was 71% (active).
`CC1CCC(NC(=O)COc2ccccc2C(N)=O)CC1` (stereo not given) showed an inhibition of -22%.
In the case of `Cc1ccc(/C=C2/CCc3c([nH]c4ccccc34)C2=O)cc1`, the inhibition was -61.5%.
For `Cc1ccc2[nH]c3c(c2c1)CCNC3=O`, the inhibition was -41.5%.
With `Cc1ccc(C2C(/C=C3/SC(=S)NC3=O)=C(c3cccs3)Oc3ccccc32)cc1` (stereo not given) the inhibition was 88% (active).
For `Nn1cc(-c2ccccc2)nc1SCC(=O)Nc1cccc(S(N)(=O)=O)c1`, the inhibition was 3.3%.
`CCNC(=O)Nc1cc2nc(C)n(Cc3ccc(Br)cc3)c2nc1C` showed an inhibition of 24.1%.
Work on `CN1C/C(=C/c2cccnc2)C(=O)/C(=C/c2cccnc2)C1` yielded an inhibition of 37%.
In the case of `CCOC(=O)NC(=O)/C(C#N)=N\Nc1cccc(Cl)c1`, the inhibition was 55.7% (active).
For `CCOC(=O)c1cnn(-c2nc(C)nc3sc4c(c23)CCC4)c1N`, the inhibition was -33%.
`Cc1ccccc1N1C(=O)CC(c2c[nH]c3ccccc23)C1=O` (stereo not given) gave an inhibition of -3.6%.
In the case of `COc1ccc(-c2cc(=O)oc3cc(OC(C)C(=O)O)ccc23)cc1` (stereo not given), the inhibition was 29.6%.
For `CCOc1ccc(C(=O)Nc2nnc(S(=O)(=O)N3CCCCC3)s2)cc1`, the inhibition was 2.6%.
For `COc1ccc(OC)c(N/C=C/C(=O)c2ccc(OC)c(OC)c2)c1`, the inhibition was -24.7%.
`Cc1ccc(CNC(=O)C2CCN(c3nn4c(=O)cc(C)nc4s3)CC2)cc1` gave an inhibition of -23.9%.
For `CN(C(=O)COc1ccccc1C(=O)NCCc1ccccc1)c1ccccc1`, the inhibition was -33.9%.
`COc1ccc(NC(=S)NC(NC(=O)C(C)C)C(Cl)(Cl)Cl)c([N+](=O)[O-])c1` (stereo not given) showed an inhibition of 11.7%.
`CN=c1scc(-c2cccs2)n1/N=C/c1ccc(O)c(O)c1O` showed an inhibition of -24.6%.
Compound `Cc1[nH]nc(SCC(=O)NCc2ccc(Cl)cc2)c1[N+](=O)[O-]` has an inhibition of -33.8%.
Compound `CCCCc1c(C)nc2ccc(Br)cc2c1SCCC#N` has an inhibition of 19.5%.
In the case of `CN(C)c1ccc(/C=C/c2ccc3ccccc3n2)cc1`, the inhibition was 59.1% (active).
Work on `Cc1ccc(CNC(=O)CCS(=O)(=O)Cc2ccc(C)cc2)cc1` yielded an inhibition of 15.8%.
`CC1CC(C)(C)Nc2ccc(OC(=O)c3ccco3)cc21` (stereo not given) gave an inhibition of 44.8%.
`Oc1ccc2ccccc2c1/C=N/c1nccs1` gave an inhibition of -6%.
`Cc1ccc(C)c(NC(=O)CCN2CCCCC2)c1` showed an inhibition of -14.7%.
For `CC1(C)Cc2ccccc2-c2nc3n(c(=O)c21)CCCS3`, the inhibition was 44.3% (active).
Work on `CCN(Cc1cc2ccccc2[nH]c1=O)S(=O)(=O)c1ccc(OC)cc1` yielded an inhibition of -5.3%.
Compound `O=C(CN1CCN(Cc2ccccc2)CC1)Nc1ccc([N+](=O)[O-])cc1C(=O)Nc1ccccc1F` has an inhibition of -2.7%.
With `O=C(N/N=C/c1ccc(OC(=O)c2ccccc2Cl)cc1)c1ccccn1` the inhibition was -55.2%.
`Cc1cc(C)c(NC(=O)c2ccc3c(c2)C(=O)N(Cc2cccnc2)C3=O)c(C)c1` showed an inhibition of -0.6%.
In the case of `CN1CCN(C(=O)CCC(=O)O)CC1`, the inhibition was -14.8%.
For `Cc1ccc(CNc2nc(Cl)c(C#N)s2)cc1`, the inhibition was 63.4% (active).
For `O=C(O)c1ccc(Nc2nc3c(s2)CCCC3)cc1`, the inhibition was 69.2% (active).
For `c1ccc2c(CCNc3ncnc4nc[nH]c34)cccc2c1`, the inhibition was 62% (active).
Work on `COc1cc(/C=N/NC(=O)c2ccncc2)ccc1OC(=O)c1ccco1` yielded an inhibition of 29.2%.
For `CSc1ccccc1NC(=O)C1=CC(c2cccs2)=NS(=O)(=O)N1C`, the inhibition was 3.3%.
With `Cc1ccc2occ(/C=N/NC(=O)c3ccccc3C)c(=O)c2c1` the inhibition was 49% (active).
`COc1ccc(CN(C)c2nc(-c3cccnc3)nc3ccccc23)cc1OC` gave an inhibition of 36.1%.
Compound `Cc1ccc(NC(=O)Nc2cccc(C)n2)cc1` has an inhibition of -12.5%.
`O=C(O)c1[nH]c2ccccc2c1C(c1c(F)cccc1Cl)c1c(C(=O)O)[nH]c2ccccc12` gave an inhibition of -43.4%.
With `COC(=O)c1ccccc1C(=O)c1cccc2ccccc12` the inhibition was 30.1%.
`CCOC(=O)N1CCN(S(=O)(=O)N2CCCC(C(=O)NCc3ccc(F)cc3)C2)CC1` (stereo not given) gave an inhibition of 3.3%.
With `O=[N+]([O-])c1cc(Cl)c2cccnc2c1O` the inhibition was -7.9%.
With `Cc1ccc(-c2csc(N3CCN(CCCn4c(C(F)(F)F)nc5ccccc54)CC3)n2)cc1` the inhibition was -23%.
In the case of `O=C(CSc1ncccn1)Nc1ncc(C(F)(F)F)cc1Cl`, the inhibition was -20.5%.
Compound `CCc1cccc2c(C(=O)COC(=O)c3ccc(O)cc3)c[nH]c12` has an inhibition of -17.9%.
`COc1ccc(OC)c(C(=O)NC(CC(N)=O)c2ccc(NCCOc3ccccc3)c([N+](=O)[O-])c2)c1` (stereo not given) gave an inhibition of -4%.
In the case of `COc1cc(OC)cc(C(=O)NNC(=S)NC2CC2)c1`, the inhibition was -35.8%.
`N#Cc1cc2c(nc1SCc1cccnc1)CCCC2` showed an inhibition of -35.1%.
Compound `N#Cc1sc(NCc2ccccc2)nc1Cl` has an inhibition of -19.1%.
Compound `O=C(NC(=S)NCCc1ccccc1)c1ccco1` has an inhibition of -69.5%.
In the case of `COc1ccc(C(=O)NCc2nnc(SCC(=O)N3CCCCC3)o2)cc1OC`, the inhibition was 8.1%.
In the case of `O=C(C1=NN[C@@H]2C(=O)N(c3cccc(C(F)(F)F)c3)C(=O)[C@H]12)c1ccc2ccccc2n1`, the inhibition was 87.5% (active).
In the case of `Cc1ccc(O)c(Nc2ncnc3ccc([N+](=O)[O-])cc23)c1`, the inhibition was 28.1%.
With `CC(NC(=O)CCCc1c[nH]c2ccccc12)c1ccc(F)cc1` (stereo not given) the inhibition was 51.3% (active).
In the case of `CC(C)c1ccccc1OCC(=O)Nc1ccc2[nH]ncc2c1`, the inhibition was 47.7% (active).
For `O=C(CSc1ncnc2scc(-c3ccccc3)c12)Nc1ccc(C(=O)O)cc1`, the inhibition was 24.9%.
Compound `COc1ccc(CN2CCN(Cc3c[nH]c4ccccc34)CC2CCO)cc1C` (stereo not given) has an inhibition of -1.8%.
`COc1ccc(CNCc2ccc(F)cc2)c(OC)c1` gave an inhibition of -19.8%.
Work on `CCOC(=O)N1CCN(C(=O)c2cccc(F)c2)CC1` yielded an inhibition of -43.9%.
With `Cc1oc2c(Cl)c(Cl)c(O)c(CN(C)C)c2c1C(=O)c1ccc(Cl)cc1` the inhibition was 65.8% (active).
In the case of `COc1ccc(C(=O)Nn2c(SCC(=O)NC3CCCCC3)nc3ccccc3c2=O)cc1`, the inhibition was 88% (active).
`O=C(Nc1cn(-c2ccccc2)nc1-c1ccc(Cl)cc1)c1ccccc1` showed an inhibition of -1.1%.
For `Cc1ccc(COc2ccsc2C(=O)NNC(N)=S)cc1`, the inhibition was -29.4%.
`O=C(Cn1c(=O)[nH]c2ccccc2c1=O)Nc1cccnc1` showed an inhibition of -10.3%.
With `Oc1c(Cl)cc(Cl)cc1Sc1cc(Cl)cc(Cl)c1O` the inhibition was -35.5%.
In the case of `CCN(CC)S(=O)(=O)c1ccc(N2CCCC2)c(NS(=O)(=O)c2ccccc2)c1`, the inhibition was 4.1%.
Work on `COc1ccc(-n2c(C)cc(C3=NNC(=NC4CC4)SC3)c2C)cc1` yielded an inhibition of -7.5%.
Compound `O=C(CSc1nnnn1-c1ccccc1)Nc1ncc(Cc2cccc(Cl)c2Cl)s1` has an inhibition of -16.9%.
In the case of `COc1ccccc1NS(=O)(=O)c1cc(NC(=O)c2ccc3ccccc3n2)ccc1Cl`, the inhibition was -24.5%.
For `O=C1CCC(=O)N1CC1CC2CCC1C2` (stereo not given), the inhibition was 0.2%.
Compound `CS(=O)(=O)Nc1nc2ccccc2[nH]1` has an inhibition of -0.8%.
For `CCCCc1n[nH]c2c1/C(=N/O)CC(C)(C)C2`, the inhibition was -12.1%.
In the case of `Cc1nn(Cc2ccc(C(=O)N3CCN(C(=O)c4ccco4)CC3)o2)c(C)c1[N+](=O)[O-]`, the inhibition was -22.1%.
`COc1ccc(/C=C2\CCC/C(=C\c3ccc(OC)c(OC)c3OC)C2=O)c(OC)c1OC` gave an inhibition of -1%.
`Nc1cc(-c2ccccc2)nn1Cc1ccccc1` gave an inhibition of -25.1%.
In the case of `Cc1[nH]c(=O)[nH]c(=O)c1S(=O)(=O)Nc1ccc(Oc2ccccc2)cc1`, the inhibition was -23.1%.
Work on `CCOC(=O)C1=C(c2ccccc2)ON(C)C1c1ccccc1` (stereo not given) yielded an inhibition of -0.8%.
`CC1CCc2c(sc3ncnc(N4CCOCC4)c23)C1` (stereo not given) gave an inhibition of -28.8%.
